Laboratory results reported in PubChem BioAssay (NCATS).
Inconclusive results are not listed. A call without a number means that no potency is given here. Unmarked numbers belong to inactive results. Calls of active or inactive are those of the source. Unless noted, the call rests on the fitted dose curve; in most records, active means well fitted curve in the direction sought with a large enough effect; inconclusive means small, poorly fitted or top-dose-only effect, or another doubt; inactive means no such curve, though single readings can be large; an effect the other way counts as inactive or inconclusive.

How the values were obtained:
[1] = qHTS for Inhibitors of Plasmodium falciparum (DD2) proliferation (AID 504314); further: potency means the concentration at half of the fitted maximal effect;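 on activity, negative = inhibition: parasite DNA measured by SYBR Green fluorescence after red cell lysis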
Summary of the method: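 Parasite proliferation measured as SYBR Green signal from Plasmodium DNA, mature erythrocytes lacking DNA. 72 h incubation, 37C; activity scaled between vehicle and 0.29 uM artemisinin, with correction from vehicle-only plates.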

[2] = qHTS for Inhibitors of Plasmodium falciparum (GB4) proliferation (AID 504315); further: nearly all actives have a fitted effect of over 50% in size; further: potency means the concentration at half of the fitted maximal effect
Summary of the method: (§1)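 Parasite growth measured as SYBR Green DNA fluorescence (ex 485, em 535 nm) after overnight lysis following 72 h culture at 37 °C, 0.3% parasitemia, 2.5% hematocrit. Values normalized against DMSO and 0.29 uM artemisinin controls, with plate-stack correction.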

[3] = qHTS for Inhibitors of Plasmodium falciparum (HB3) proliferation (AID 504318); further: nearly all actives have a fitted effect of over 60% in size; further: potency means the concentration at half of the fitted maximal effect
Summary of the method: as §1

[4] = qHTS for Inhibitors of Plasmodium falciparum (CP250) proliferation (AID 504320); further: potency means the concentration at half of the fitted maximal effect
Summary of the method: as §1

[5] = biological target: Atrial natriuretic peptide receptor 1 (Homo sapiens) (UniProt P16066); assay: Natriuretic polypeptide receptor (hNpr1) antagonism - Pilot CMLD screen (AID 1347052; calls by dose curve;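 further: HEK293 cells with hNpr1 stimulated by hNppA peptide at 0.1 nM; cGMP level read as GloSensor luciferase luminescence after agonist stimulation; series mostly up to about 9.2 µM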)
Chain of Atrial natriuretic peptide receptor 1 (Homo sapiens) (P16066 whole entry, looked up): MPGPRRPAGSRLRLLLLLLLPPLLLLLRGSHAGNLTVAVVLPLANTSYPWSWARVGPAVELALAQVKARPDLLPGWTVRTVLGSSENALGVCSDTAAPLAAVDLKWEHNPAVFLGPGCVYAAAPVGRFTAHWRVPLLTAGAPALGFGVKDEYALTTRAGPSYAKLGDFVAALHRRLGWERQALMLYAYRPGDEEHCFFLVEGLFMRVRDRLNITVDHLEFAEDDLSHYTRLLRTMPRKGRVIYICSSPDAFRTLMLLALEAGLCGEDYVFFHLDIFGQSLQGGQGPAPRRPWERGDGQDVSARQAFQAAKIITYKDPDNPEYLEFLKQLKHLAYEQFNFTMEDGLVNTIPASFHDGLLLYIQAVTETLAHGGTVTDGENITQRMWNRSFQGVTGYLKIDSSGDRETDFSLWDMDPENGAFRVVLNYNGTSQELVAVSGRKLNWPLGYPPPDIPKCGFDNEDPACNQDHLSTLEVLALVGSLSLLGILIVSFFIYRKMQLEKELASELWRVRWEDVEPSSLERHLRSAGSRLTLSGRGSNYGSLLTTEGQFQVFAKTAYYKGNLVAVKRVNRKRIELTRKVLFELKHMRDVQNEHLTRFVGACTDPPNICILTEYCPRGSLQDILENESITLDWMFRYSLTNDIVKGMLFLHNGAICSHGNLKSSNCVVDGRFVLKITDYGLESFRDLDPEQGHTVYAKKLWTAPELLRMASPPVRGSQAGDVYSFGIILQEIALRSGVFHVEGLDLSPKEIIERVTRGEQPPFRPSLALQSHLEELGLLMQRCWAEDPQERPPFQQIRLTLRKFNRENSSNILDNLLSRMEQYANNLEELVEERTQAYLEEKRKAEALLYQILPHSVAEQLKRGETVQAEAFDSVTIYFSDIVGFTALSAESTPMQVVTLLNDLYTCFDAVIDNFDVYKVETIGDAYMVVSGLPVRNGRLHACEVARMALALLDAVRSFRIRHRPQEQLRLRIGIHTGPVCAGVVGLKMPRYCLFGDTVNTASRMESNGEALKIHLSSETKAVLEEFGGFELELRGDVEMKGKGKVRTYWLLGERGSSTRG

Structure (SMILES) | Potency [1] | Potency [2] | Potency [3] | Potency [4] | Potency [5] | activity, negative = inhibition [1]
CC(CCN1CCCCc2nc(C)c(C)cc21)=NOC[C@@H](O)[C@H]1O[C@@H]2OC(C)(C)O[C@H]2[C@@H]1O | inactive | inactive | inactive | inactive | inactive | –
CCOC(=O)NN=C1C[C@@H](O)[C@@H](O)[C@@H]2[C@H]3C(=O)N(C4CCCCC4)C(=O)[C@@H]3CC[C@H]12 | inactive | inactive | inactive | inactive | inactive | –
CCCCCCCC1=Cc2ccc(F)cc2C(C(C(C)=O)C(=O)OC)N1C(=O)OC (stereo not given) | inactive | inactive | inactive | inactive | inactive | –
COCCN1C(=O)NC(c2ccccc2)C(C(=O)OC)=C1C (stereo not given) | inactive | inactive | inactive | inactive | inactive | –
C=CCN1c2ccccc2[C@]23CCC(=O)N(Cc4ccco4)C2=NC(C(=O)OC)=C(C(=O)OC)[C@H]13 | inactive | inactive | inactive | inactive | inactive | –
O=C(C=Cc1ccccc1)N1CCC[C@H]1CO | inactive | inactive | inactive | inactive | inactive | –
CCCNC(=O)OC[C@H]1O[C@H](CCON=C2[C@H]3CCn4c(=O)n(-c5ccccc5)c(=O)n4[C@@H]3[C@H](O)[C@@H]3O[C@H]23)C=C[C@H]1Oc1ccc(OC)cc1 | inactive | inactive | inactive | inactive | inactive | –
C=CCOC(=O)C(C(C)=O)[C@@H](NC(=O)OC)c1ccc(F)cc1 (stereo not given in full) | inactive | inactive | inactive | inactive | inactive | –
COC(=O)CC=C[C@@H](C)[C@@H](C=NOCC[C@@H]1C=C[C@H](OC(C)=O)[C@@H](COC(C)=O)O1)NS(=O)(=O)c1ccc(C)cc1 | inactive | inactive | inactive | inactive | inactive | –
CC(CCC(=O)OC[C@H]1O[C@H](C#Cc2ccccc2)C=C[C@H]1Oc1ccc(C)cc1)=NO[C@@H](C)CN1CCCCc2nc(C)c(C)cc21 | inactive | inactive | inactive | inactive | inactive | –
COc1cc(O)c(C(=O)C=Cc2ccc3c(c2)OCO3)c(OC)c1 | inactive | inactive | inactive | inactive | inactive | –
C=CCN1C(=O)[C@@]2(CC(C)=C[C@@H](COc3ccccc3)O2)c2ccccc21 | inactive | inactive | inactive | inactive | inactive | –
C[C@H]1CC[C@H]2C(=O)N[C@H](Cc3ccccc3)C(=O)N2[C@H]1c1ccccc1 | inactive | inactive | inactive | inactive | inactive | –
OC[C@H]1O[C@H](C#Cc2ccc(F)cc2F)C=C[C@H]1O | inactive | inactive | inactive | inactive | inactive | –
CCOC(=O)c1c(C(=O)OCC)c2c3ccccc3cc(C)n2c1C(=O)OC | inactive | inactive | inactive | inactive | inactive | –
COC(=O)C1=C(C)N(Cc2ccccc2)C(=NCc2cc(OC)c(OC)c(OC)c2)NC1CCc1ccccc1 (stereo not given) | 1.06 µM (active) | 0.849 µM (active) | 2.94 µM (active) | 1.07 µM (active) | inactive | –
COc1ccc(-c2nc(-c3ccccc3)oc2NC(C)c2ccccc2)cc1 (stereo not given) | inactive | inactive | inactive | inactive | inactive | –
CC(=O)C1=CN(CCc2c[nH]c3ccccc23)C(=O)NC1c1ccccc1 (stereo not given) | inactive | inactive | inactive | inactive | inactive | –
CC(=O)N1C(=O)NC(C)=C(C#N)C1c1ccccc1 (stereo not given) | inactive | inactive | inactive | inactive | inactive | –
FC(F)(F)c1ccc(-c2nc(-c3ccccc3)oc2Nc2ccc3ccccc3c2)cc1 | inactive | inactive | inactive | inactive | inactive | –
CCCCCCCc1cc2ccccc2c2c(C(=O)OC)cc(C(=O)OC)n12 | inactive | inactive | inactive | inactive | inactive | –
CCN1C(=O)[C@@H]2[C@H]3[C@H](O)[C@H](O)CC(=NNC(=O)OCc4ccccc4)[C@@H]3CC[C@H]2C1=O | inactive | inactive | inactive | inactive | inactive | –
C=CCOC(=O)N[C@H](C(C(=O)OC)=C(C)NCc1ccccc1)c1ccc(Br)cc1 | inactive | inactive | inactive | inactive | inactive | –
C[C@@H]1C=CCC(=O)OC[C@H](C)C(=O)OC[C@H]2O[C@H]1C=C[C@H]2O | inactive | inactive | inactive | inactive | inactive | –
C=CC1=C2C=C(C3CC3)N(CC(C)C)C=C2C(=O)C(C)(OC(=O)c2ccco2)C1=O (stereo not given) | – | inactive | inactive | inactive | inactive | -0.305% [at 1.12 µM]
COCCN1C(=O)NC(c2cccc(F)c2)C(C(C)=O)=C1C (stereo not given) | inactive | inactive | inactive | inactive | inactive | –
CCCCCCN1C(=O)CC[C@@]23C1=NC(C(=O)OC)=C(C(=O)OC)[C@@H]2N(Cc1ccccc1)c1ccccc13 | inactive | inactive | inactive | inactive | inactive | –
